Molecules are shown by their SMILES. Several values for one entry are separate records, joined by “and”; a condition that tells them apart may be missing. Equal entries are not always repeated. Activity calls are given as the source filed them. How the calls were made is not given here.

The nature of the test: kinase inhibitors altering Pseudomonas killing of worms, whole organism (AID 651566).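 Further: tested at 14 µM; sign flipped so higher z means a lower ratio.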 Conditions: C. elegans killed by P. aeruginosa, survival ratio.
In the case of `COc1ccc(Nc2ncc(-c3ccccc3)o2)cc1OC`, the z-score was -0.885 (inactive).
In the case of `Fc1ccc(-c2nc3n(c2-c2ccncc2)CCS3)cc1`, the z-score was 0.075 (inactive).
For `CCn1c(-c2nonc2N)nc2cnc(Oc3cccc(NC(=O)c4ccc(OCCN5CCOCC5)cc4)c3)cc21`, the z-score was 0.625 (inactive).
As for `Cc1ccc(O)cc1Nc1ccnc2ccc(S(C)(=O)=O)cc12`, the z-score is 0.285 (inactive).
`CN(C)c1cc2c(Nc3ccc4c(cnn4Cc4ccccc4)c3)ncnc2cn1`: the z-score was 0.66 (inactive).
Consider `Cc1ccc2c(-c3ccnc(Nc4ccc5c(c4)OCCO5)n3)c(-c3ccc(C(F)(F)F)cc3)nn2n1`, for which the z-score was -1.23 (inactive).
As for `Cc1ccc(NC(=O)c2ccoc2)cc1-c1ccc(C(=O)NCC2CC2)cc1`, the z-score was 0.02 (inactive).
Take `O=C(Nc1n[nH]c2cc(-c3cc(F)ccc3F)ccc12)C1CC1`: the z-score was -0.655 (inactive).
Regarding `NC(=O)c1ccc(-c2nc(-c3ccc4c(c3)OCO4)c(-c3ccccn3)[nH]2)cc1`, the z-score is -0.47 (inactive).
On to `CN(C)c1cc2c(Nc3ccc4nc(Cc5ccccc5)[nH]c4c3)ncnc2cn1`, for which the z-score was 0.16 (inactive).
Take `Cc1ccc(C(=O)NC2CCC2)cc1-c1ccc(C(=O)NCC2CC2)cc1`: the z-score was 0.425 (inactive).
Turning to `CCNC(=O)O[C@H]1CN[C@H](C#Cc2cc3ncnc(Nc4ccc(OCc5cccc(F)c5)c(Cl)c4)c3s2)C1`, the z-score was 1.02 (inactive).
As for `COc1cc2ncn(-c3cc(O[C@H](C)c4ccccc4Cl)c(C(N)=O)s3)c2cc1OC`, the z-score was -0.155 (inactive).
For `Clc1ccc(CNc2nccc(-c3cnn4ncccc34)n2)cc1` the value was 0.125 (inactive).
With `CCc1cccc(NC(=O)Nc2ccc(Oc3ccc4nc(NC(=O)OC)[nH]c4c3)cc2)c1`, the z-score was -0.175 (inactive).
In the case of `COc1cc2ncn(-c3cc(OCc4ccccc4S(C)(=O)=O)c(C#N)s3)c2cc1OC`, the z-score is -0.355 (inactive).
Turning to `Cn1cc(/C=C2\C(=O)Nc3cccnc32)c2ccccc21`, the z-score is 0.915 (inactive).
With `COc1cc(N2CCN(C(C)C)CC2)ccc1Nc1nc(Nc2ccc(F)cc2C(N)=O)c2cc[nH]c2n1`, the z-score was 0.205 (inactive).
In the case of `NC(=O)c1ccc2c(-c3ccnc(NCCCO)n3)c(-c3ccc(F)cc3)nn2c1`, the z-score is -0.18 (inactive).
For the compound `Fc1ccc(-c2ncn(C3CCNCC3)c2-c2ccnc(Oc3ccc4c(c3)OCO4)n2)cc1`, the z-score is 0.22 (inactive).
Turning to `Fc1cccc(COc2ccc(Nc3ncnc4sc(-c5ccco5)cc34)cc2Cl)c1`, the z-score is 0.87 (inactive).
On to `Cc1ccc(O)cc1Nc1ccnc2cc(-c3ccccn3)ccc12`, for which the z-score was -1.05 (inactive).
For `COc1ccc(-c2coc3ncnc(N)c23)cc1` the value was 0.065 (inactive).
Regarding `N#Cc1c(NC(=O)c2ccccc2F)sc2c1CCCC2`, the z-score was 0.24 (inactive).
For `COc1ccc(-c2oc3ncnc(N)c3c2-c2ccc(NC(=O)Nc3cc(C(F)(F)F)ccc3F)cc2)cc1`, the z-score was 0.785 (inactive).
The same measure for `CN(C)CCOc1ccc(-c2nc(-c3ccc4c(c3)CC/C4=N\O)c(-c3ccncc3)[nH]2)cc1`: -0.45 (inactive).
Consider `COc1ccc(COc2ccc(Cc3cnc(N)nc3N)cc2OC)cc1`, for which the z-score is -0.075 (inactive).
Consider `CS(=O)(=O)Nc1ccc(-c2ccc3c(NC(=O)C4CC4)n[nH]c3c2)cc1`, for which the z-score was 0.39 (inactive).
For `Fc1ccc(-c2c(-c3ccncc3)nc3n2CCS3)cc1` the value was -1.12 (inactive).
`Cc1cc(O)cc(C)c1/C=C/c1cncc(C(=O)N(C)C)c1`: the z-score was 0.18 (inactive).
Regarding `CS(=O)(=O)CCNCc1nc(-c2ccc3ncnc(Nc4ccc(F)c(Cl)c4)c3c2)cs1`, the z-score was 0.63 (inactive).
The same measure for `Nc1ncnc2occ(-c3ccc(NC(=O)Nc4cc(C(F)(F)F)ccc4F)cc3)c12`: -0.79 (inactive) and 0.505 (inactive); for `Nc1nccc(-c2c(-c3ccc(F)cc3)ncn2C2CCNCC2)n1`: -0.995 (inactive) and 0.19 (inactive).

Values taken from PubChem BioAssay.
